From paper PMC5540273 (PLoS ONE, 2017)

Tested on: TNIK
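Also: kd values determined as follow-up on hits from a single-replicate KINOMEscan panel screen.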

First: Fc1ccc(Nc2nccc(-c3c(-c4ccc(Cl)cc4)nn4ncccc34)n2)cc1F [GW829058]
Second: Clc1ccc(-c2cc(-c3c[nH]nc3-c3ccccn3)ccn2)cc1 [GW681251]
The Kd of the first is higher: greater than 10 µM for the first, 0.39 µM for the second.

`CCC(CC)(CC)n1cnc2c(N)ncnc21` [SKF-97620] and `Nc1nc(-c2cccnc2)c(-c2ccnc3ccccc23)s1` [GW684083] cannot be ordered by Kd: greater than 10 µM for the first, greater than 10 µM for the second.

Tested on: TYK2(JH2domain-pseudokinase)

In order of falling Kd:
1. COc1ccc(-c2oc3ncnc(N)c3c2-c2ccc(OC)cc2)cc1 [SB-589132]  1600 nM
2. CC(=O)Nc1n[nH]c2ncc(-c3ccccc3)cc12 [SB-548492]  580 nM
3. CN1c2ccc(-c3ccc(C(=O)NCCO)cc3)cc2-c2[nH]ncc2S1(=O)=O  130 nM
